BAZ2B block = blocks human BAZ2B; Q9UIF8; AlphaScreen BAZ2B-H3K14Ac peptide displacement; Potency, µM (doses to about 114 µM), without a hit: at the top dose activity change, negative = inhibition, most hits filed as inhibitors; 360,000 tested, 4.4% active; AID 504333; also: potency is read from the fitted curve at half-maximal effect; % is scaled to controls: 0 for no effect and ±100 for the full control effect; nearly all actives have a fitted effect of over 60% in size
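Protein-peptide AlphaScreen: BAZ2B 50 nM, b-H3K14Ac 50 nM, 1x PBS pH 7.4 + 0.01% Tween-20. Preincubation 30 min RT; cpd 30 min RT (top 110 uM); beads 20 min RT, light-protected.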
CtBP-E1A blk = blocks the CtBP interaction with E1A. AlphaScreen GST-E1A/His-CtBP binding, 1536-well; stronger effect = lower value. activity change, % (test concentration not listed). 340,000 tested, 0.49% active. AID 651724; in the data active = activity change below about -65%; inconclusive = mostly about -30% to -63%; also: % is scaled to controls: 0 for no effect and ±100 for the full control effect
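In 5 uL wells, 23 nL compound meets equimolar GST-E1A and His-CtBP (5X stock 125 nM each) for 2 h, 37 °C. Beads (5X, 50 ug/mL) then 1 h, 37 °C, dark.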
JMJD2A Tudor inh = inhibitors of human JMJD2A Tudor domain | AlphaScreen JMJD2A-Tudor / H3K4me3 peptide binding | 390,000 tested, 4.4% active | Potency, µM (titrated, usually from 114 µM), for inactives: at the top dose activity change, negative = inhibition, most hits filed as inhibitors; also: potency is read from the fitted curve at half-maximal effect; % is scaled to controls: 0 for no effect and ±100 for the full control effect; nearly all actives have a fitted effect of over 50% in size
Six1-Eya2 inh = Six1/Eya2 interaction inhibition; AlphaScreen GST-Six1/His-Eya2 binding, biochemical; stronger effect = lower value; activity change, % (test concentration not listed); 360,000 tested, 0.56% active; AID 651725; in the data active = activity change below about -65%; inconclusive = mostly about -30% to -63%; also: % is scaled to controls: 0 for no effect and ±100 for the full control effect
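AlphaScreen luminescence read after one hour at 37 °C in darkness. Pin-transferred compounds met GST-Six1 and His-Eya2 protein (5X stock 250 nM/500 nM) plus glutathione donor and Ni-chelate acceptor beads (5X, 50 ug/mL).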
G9a block = inhibitors of human histone lysine methyltransferase G9a. Q96KQ7. G9a H3K9 monomethylation, AlphaScreen, 2 h. Potency, µM (top dose mostly 102 µM), for the others: at the highest dose activity, negative = inhibition, most hits filed as inhibitors. 350,000 tested, 8.8% active; also: potency is read from the fitted curve at half-maximal effect; % is scaled to controls: 0 for no effect and ±100 for the full control effect; nearly all actives have a fitted effect of over 75% in size
Target sequence (Q96KQ7 913-1193 limits assumed): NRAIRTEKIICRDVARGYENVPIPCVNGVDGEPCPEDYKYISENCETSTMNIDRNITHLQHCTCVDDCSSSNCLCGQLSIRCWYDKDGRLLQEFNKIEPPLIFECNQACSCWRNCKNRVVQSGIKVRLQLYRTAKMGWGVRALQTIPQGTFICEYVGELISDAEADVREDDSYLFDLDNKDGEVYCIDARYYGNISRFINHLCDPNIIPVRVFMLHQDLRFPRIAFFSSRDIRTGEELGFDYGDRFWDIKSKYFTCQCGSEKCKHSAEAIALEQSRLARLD
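Using a bead-based AlphaScreen, monomethylated H3K9 product from 2 h room-temperature reactions (G9a 20 nM, peptide 500 nM, SAM 20 uM) was detected with 0.5 ug/mL rabbit anti-H3K9me1 antibody.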
HP1b binding inh = inhibitors of HP1-beta chromodomain binding to methylated histone tails. AlphaScreen HP1-beta / biotin-H3K9me3 peptide binding. Potency, µM (titrated, usually from 114 µM), for inactives: at the top dose activity change, negative = inhibition, usual class: inhibitors. 390,000 tested, 0.56% active. AID 540317; also: potency is read from the fitted curve at half-maximal effect; nearly all actives have a fitted effect of over 70% in size
Target sequence (P83916 whole entry, looked up): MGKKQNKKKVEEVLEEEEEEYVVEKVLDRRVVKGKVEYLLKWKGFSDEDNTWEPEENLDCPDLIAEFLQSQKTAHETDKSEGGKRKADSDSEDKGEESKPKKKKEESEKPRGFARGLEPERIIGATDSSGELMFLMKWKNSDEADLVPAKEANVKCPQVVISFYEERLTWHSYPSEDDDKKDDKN
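HP1-beta protein (50 nM final) preincubated 30 min at room temperature with biotinylated H3(1-18)K9me3 peptide (50 nM) in PBS pH 7.4, 0.01% Tween-20, then compound added for 30 min. AlphaScreen streptavidin donor/nickel chelate acceptor beads (10 ug/mL final), 30 min dark, luminescence read.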
* hit, by the source's call; ? = inconclusive; . = no result shown; [ ] = another dose, or the depositor's remark. This is a sample that favours compounds with a hit; in the whole collection about 10% have one here. Unless noted, calls follow the shape of the dose curve; as a rule, active = well fitted inhibition curve with a large enough effect; inconclusive = small, poorly fitted or top-dose-only effect; inactive = no such curve, though single readings can be large or run the other way.

SMILES	BAZ2B block	CtBP-E1A blk	JMJD2A Tudor inh	Six1-Eya2 inh	G9a block	HP1b binding inh
COc1ccc(-n2c(SCC(=O)NCc3ccco3)nc3sc4c(c3c2=O)CCN(C)C4)cc1	-28.5%	-11.6	-23.9%	-10.8	79.4µM*	-2.5%
CN(CC(=O)N1CCN(Cc2ccccc2)CC1)S(=O)(=O)c1ccc(Br)cc1	-24.0%	4.6	-11.1%	-4.2	-1.3%	16.4%
Fc1cccc(Nc2c3c(nc4ccccc24)CCC3)c1	-13.5%	-3.6	-14.8%	-2.1	-8.9%[2.33 µM]	5.0%
O=[N+]([O-])c1cc(Cl)cc(/C=N\Nc2ccccn2)c1O	4.47µM*	-87.3*	10µM*	-94.7*	?	10µM*
CCOc1cccc(C=NNc2ccc(S(=O)(=O)Nc3ccccc3C(=O)O)cc2[N+](=O)[O-])c1O	.	-7.0	?	-8.5	.	?
O=C(CSc1nnc(C2CC2)n1-c1ccccc1)Nc1ccc(N2CCOCC2)cc1	-29.8%	-0.7	-12.0%	-3.1	56.2µM*	26.3%
O=C(Nc1c(Cl)cccc1Cl)Oc1cccc2cccnc12	.	-93.6*	.	-90.3*	.	.
CN(C)CCCOC(=O)c1ccc(Br)cc1	9.9%	4.2	8.0%	-1.6	44.7µM*	42.9%
Cn1cnc([N+](=O)[O-])c1Sc1ncnc2nc[nH]c12	-4.6%	-1.8	2.8%	-7.0	16.2%[12.7 µM]	21.3%
CCN1CC2=C(OC(N)=C(C#N)C2c2cccs2)/C(=C\c2cccs2)C1 (centres undefined)	35.5µM*	?	?	?	44.7µM*	?
COc1ccc(CNC(=O)c2ccc(Cn3c(=O)c4cccn4c4cccnc43)cc2)cc1OC	-12.0%	.	-12.1%	.	-2.4%[59 µM]	10.3%
CCCCC(=O)Nc1ncc(S(=O)(=O)c2ccc([N+](=O)[O-])cc2)s1	-6.1%	-3.6	-12.4%	1.1	.	39.5%
Clc1ccc(CCNC(c2ccc(Cl)cc2)c2nnc(-c3ccccc3)o2)cc1 (centres undefined)	48.9%	.	59.6%	.	65.4%[59 µM]	89.2%
COc1ccc(NC(=O)Nc2cc(C(=O)NCc3ccc(C)cc3)ccc2N2CCCC2)cc1	-3.0%	.	-8.6%	.	8.4%[12.7 µM]	33.0%
Cc1ccsc1/C=N/N=C/c1sccc1C	-30.9%	.	-14.3%	-3.8	3.8%[0.501 µM]	12.4%
COC(=O)NNC(=O)CCCOc1ccc(Cl)cc1Cl	8.5%	0.7	1.4%	4.4	6.1%[59 µM]	27.7%
CCCN1C(=O)C(NC(=O)c2ccccc2OC)(C(F)(F)F)C(C(=O)OC)=C1C (centres undefined)	-14.0%	.	5.2%	.	-2.3%[59 µM]	36.6%
Cc1ccc(C(=O)N/C(=C\c2cccs2)C(=O)N2CCN(C)CC2)cc1C	-2.2%	-1.1	-8.3%	1.9	70.8µM*	17.8%
CC(C)(C)OC(=O)N1CCC(c2c(C(=O)NCCN3CCOCC3)cnn2-c2cccc(Cl)c2)CC1	9.5%[57.1 µM]	.	-9.4%	.	-19.9%[59 µM]	17.1%
CCCCCC(=O)NNC(=S)NC(C)=O	10.6%	-9.4	44.7µM*	-2.2	17.8µM*	-1.0%
COc1ccc(N2CCN(c3oc(/C=C/c4ccccc4OC)nc3C#N)CC2)cc1	3.16µM*	.	?	.	?	?
O=C1S/C(=C\c2ccccn2)C(=O)N1Cc1ccccc1F	6.2%	-2.4	-20.0%	6.5	17.8µM*	0.9%
Cc1ccc(C(CC(=O)NCC2(c3ccccc3)CCCC2)c2ccccc2)c(O)c1 (centres undefined)	5.2%	.	-10.0%	.	-17.1%[59 µM]	8.0%
COc1ccc(-c2cnc(C)o2)cc1S(=O)(=O)Nc1c(C)cc(C)cc1C	?	.	?	.	4.1%[59 µM]	15.3%
O=c1c2oc3ccccc3c2n(Cc2ccccc2F)c(=O)n1Cc1ccco1	-35.7%	.	-5.1%	.	-22.9%[59 µM]	14.1%
SMILES	BAZ2B block	CtBP-E1A blk	JMJD2A Tudor inh	Six1-Eya2 inh	G9a block	HP1b binding inh
c1ccc(Nc2nc3ccccc3o2)cc1	6.7%	6.0	-13.3%	2.3	-7.1%[12.7 µM]	21.4%
COc1cc(/C=N/Nc2nc(N3CCCC3)nc(N3CCCC3)n2)ccc1O	-22.1%	-1.9	-24.1%	-8.5	?	6.1%
COc1ccccc1CNC(=O)N1CCN(S(=O)(=O)c2ccc(C)cc2)CC1	8.0%	0.0	-12.0%	0.2	32.3%	5.5%
CC(=O)c1cccc(S(=O)(=O)N2CCCC(c3nc(-c4ccc(C)o4)no3)C2)c1 (centres undefined)	-28.7%	-6.3	-23.4%	-4.3	3.98µM*	3.4%
CCC(C)NC(=O)Cn1c(=O)n(Cc2ccc(C(=O)NCc3ccc(C)cc3)cc2)c(=O)c2ccccc21 (centres undefined)	?	.	-22.9%	.	-5.3%[59 µM]	23.8%
c1ccc(-c2nc(NCc3ccco3)c3ccccc3n2)nc1	44.7µM*	-81.1*	-34.4%[11.4 µM]	-80.6*	?	25.4%
CCNc1ncc2nc(C)c(=O)n(Cc3cccs3)c2n1	.	.	.	.	12.4%[0.501 µM]	.
COc1ccc(Cl)cc1NC(=O)Cn1ccn(-c2cc(C)cc(C)c2)c(=O)c1=O	-38.9%	.	-12.2%	.	-2.9%[59 µM]	10.5%
O=C(Cn1ncc2c3ccccc3n(Cc3cccc(Cl)c3)c2c1=O)NCCCN1CCCCC1	-19.1%	.	-26.8%	.	-14.4%[59 µM]	30.9%
CC(C)n1c(S(=O)(=O)O)nc2ccccc21	-17.7%	11.1	-3.1%	-4.0	44.7µM*	34.5%
COc1ccc(OC)c(CCNC(=O)CN2C(=O)COc3ccc(S(=O)(=O)N4CCC(C)CC4)cc32)c1	-21.1%	.	-25.2%	.	-1.8%[59 µM]	16.7%
CC1CCN(C(=S)c2ccc(O)cc2)CC1	7.8%[57.1 µM]	-3.7	-31.0%	-1.7	35.5µM*	-3.1%
CCN(CC)CCOC(=O)c1ccc(N/C=C(/C#N)c2nc(-c3ccc(OC)c(OC)c3)cs2)cc1	-32.7%	-8.4	35.5µM*	-5.7	1.58µM*	14.1µM*
Cc1ccc(S(=O)(=O)Nc2c(C(=O)O)[nH]c3ccccc23)c(C)c1	?	0.1	56.2µM*	-2.6	?	?
COc1ccc(C)cc1NC(=O)C(OC(=O)CNC(=O)c1ccccc1)c1ccccc1 (centres undefined)	.	.	-14.4%	.	.	.
COc1cc(CN2CCC(C(=O)NC3CCCC3)CC2)ccc1O	31.6µM*	1.0	?	4.5	?	?
Cc1ccc(C(=O)OCC(=O)c2ccc(CC(=O)N3CCOCC3)s2)cc1C	50.1µM*	-1.2	?	-8.7	?	18.7%
O=C(NCc1ccc(S(=O)(=O)Nc2ccccc2Cl)s1)c1ccccc1	0.4%	-5.5	-4.3%	-1.3	79.4µM*	43.4%
C=C(C)[C@@H]1CC=C(CN2CCN(Cc3ccccc3)CC2)CC1	?	-9.5	?	-7.4	50.1µM*	6.4%
Cc1ccc(O)c(C(=O)/C=C/c2ccc3c(c2)OCCO3)c1	28.2µM*	.	28.2µM*	0.6	25.1µM*	?
CC(=O)N(c1ccc2ccccc2c1)C1SC(=O)N(c2cccc(C)c2)C1=O (centres undefined)	.	.	-19.0%	.	.	38.5%

Screens as filed in PubChem.
